PTEN del growth: growth suppression of PTEN-null HCT116, primary screen, cell-based, CellTiter-Glo | 140,000 compounds, 1.2% hits | HCT116 PTEN-null viability, 60 h; active compounds read low | AID 827, 2007 | viability, % at 10 µM;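 active means viability at or below a set limit, 4 SD under the median of all tested compounds, cut at about 3.7% in these data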;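 further: PTEN knockout HCT116 line with beta catenin targeted HCT116 as companion control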
INS promoter inh: inhibitors of insulin promoter-driven GFP, primary screen, imaging, TRM-6 cells (human fetal islet line), eGFP reporter, cell count. reporter expression induced with tamoxifen. inhibition, % at 2 µM. 130,000 compounds, 0.9% hits. AID 1273, 2008;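 active means inhibition above the mean plus 3 SD, with well images judged a real hit on visual review, cut at about 60% in these data, passing the limit was not always enough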
p97 inhibitor: inhibitors of human p97 ATPase, primary screen, biochemical; inhibition, % at 8 µM; AID 1481, 2009; Transitional endoplasmic reticulum ATPase (Homo sapiens), P55072; 220,000 compounds, 0.42% hits; recombinant p97 ATPase, Kinase-Glo ATP luminescence, 3 h; in the data active means inhibition above about 15%;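 further: 0% = DMSO vehicle and 100% = wells lacking enzyme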
Lmaj promast: Leishmania major promastigote growth inhibition, primary screen | Leishmania major promastigotes, resazurin fluorescence viability | inhibition, % at 10 µM | 200,000 compounds, 9% hits; in the data active means inhibition above about 50%;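 further: promastigotes grown with compound for 44 hours at 28 °C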
ROMK mod: ROMK potassium channel modulators, primary screen, cell-based, thallium flux, MLSMR library; ATP-sensitive inward rectifier potassium channel 1 (Homo sapiens), P48048; Tet-inducible ROMK, thallium flux fluorescence; actives lie on both sides; B-score at 10 µM; 130,000 compounds, 2% hits; AID 1918, 2009;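 active means signal ratio slope over the read window, or its plate-corrected B-score, at least 3 SD from the plate mean, either direction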;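 further: B-score of the F/F0 ratio slope over 7 to 12 s after thallium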
Target sequence (P48048 whole entry, looked up): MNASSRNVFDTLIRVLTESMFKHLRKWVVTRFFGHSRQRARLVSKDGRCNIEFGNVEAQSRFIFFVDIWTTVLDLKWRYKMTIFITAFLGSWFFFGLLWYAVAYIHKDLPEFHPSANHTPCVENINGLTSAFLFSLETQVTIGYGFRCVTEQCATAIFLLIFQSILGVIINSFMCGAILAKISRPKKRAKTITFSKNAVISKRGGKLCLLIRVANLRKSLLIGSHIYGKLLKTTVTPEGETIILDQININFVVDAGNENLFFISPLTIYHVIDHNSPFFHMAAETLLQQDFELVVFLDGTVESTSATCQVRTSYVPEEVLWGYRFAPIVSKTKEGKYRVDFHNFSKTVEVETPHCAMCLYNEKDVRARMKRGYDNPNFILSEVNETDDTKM
bCat KO growth: primary screen for growth suppressors in beta-catenin knockout HCT116 cells (colon tumor, human); HCT116 beta-catenin knockout viability, CellTiter-Glo, 60 h; active compounds read low; viability, % at 10 µM; 140,000 compounds, 1.5% hits;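 active means viability at or under a set limit, the compound median less 4 SD, cut at about 6% in these data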;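 further: 0% = Hyamine 1622 control at 20 µM and 100% = untreated cell control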
p97 inh conf: p97 ATPase inhibitors, retest, confirmation, biochemical. shares compounds with p97 inhibitor. 760 compounds, 44% hits. AID 1517, 2009. recombinant p97 ATPase, Kinase-Glo ATP luminescence. inhibition, % at 8 µM;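 active means percent inhibition of p97 ATPase above a set limit, the primary screen's mean plus 3 SD, cut at about 15% in these data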;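 further: 0% = DMSO wells and 100% = wells lacking p97 protein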
The depositor's hits bear a star; · = not tested or not shown. Compounds with a hit are over-represented: about 10% of the library has one in this group of screens.

SMILES	PTEN del growth	INS promoter inh	p97 inhibitor	Lmaj promast	ROMK mod	bCat KO growth	p97 inh conf
O=C(O)C1CSC(c2ccc(O)c([N+](=O)[O-])c2)N1 (centres undefined)	·	·	16*	-2	-0.68	·	7
O=C(Cc1ccccc1)NC1(O)C(=O)c2ccccc2C1=O	·	·	16*	·	-0.51	·	15*
O=C1NC(=S)S/C1=C\C=C\c1ccc([N+](=O)[O-])o1	·	·	45*	·	·	·	18*
O=S(=O)(c1ccc(NC(=S)N/N=C/c2ccc(O)c(O)c2)cc1)N1CCOCC1	·	·	19*	·	·	·	21*
CC1CCN(CC(=O)n2c3c(c4ccccc42)CCCC3)CC1	93	57	-8	5	·	94	·
Nc1c(C(=O)OCC2CCCO2)c2nc3ccccc3nc2n1C1CCCC1 (centres undefined)	20	-79	17*	51*	-1.2	23	5
CC(C)OC(=O)CSc1n[nH]c(-c2cccnc2)n1	99	·	15*	5	-0.0049	93	3
CC(=O)C1=C(C)NC(SCc2ccc(C#N)cc2)=C(C#N)C1c1ccco1 (centres undefined)	79	66	6	-2	-0.034	84	·
N#C/C(=C/c1ccco1)C(N)=S	·	·	27*	·	-0.11	·	10
O=C(CSc1nc2ccc([N+](=O)[O-])cc2s1)c1ccc2ccccc2c1	·	·	17*	·	·	·	8
COc1ccc(/C(C)=N/N=C2/NC(=O)CC(C(=O)O)S2)cc1F (centres undefined)	·	·	2	·	·	·	·
Cc1[nH]c2ccccc2c1C(=O)COC(=O)c1ccc([N+](=O)[O-])s1	·	45	39*	100*	-0.42	·	31*
O=C(Oc1ccccc1C(=O)Nc1ccccc1)c1ccccc1Br	79	8	23*	-15	-0.2	101	30*
NC(=O)c1ccsc1NC(=O)c1ccc2c(c1)CCCC2	43	-51	-10	-3	0.011	46	·
O=C(Nc1cccc2nsnc12)c1ccc(-c2cccc(Cl)c2)o1	100	3	18*	-1	·	99	5
CCOC1(C)OCC(=O)[C@]2(CCC3C4CCC5=CC(=O)C=CC5(C)C4C(=O)CC32C)O1 (some centres undefined)	95	·	7	0	0.54	94	·
CCCc1nn(C)c(C(N)=O)c1[N+](=O)[O-]	·	38	4	-5	·	·	·
O=C(O)CCC(=O)c1ccc2ccc3cccc4ccc1c2c34	·	·	19*	·	·	·	25*
CC(C)(C)OC(=O)N/N=C/c1cccn1-c1ccc([N+](=O)[O-])cc1	·	·	16*	·	·	·	13
CC(C)(CO)NCC(=O)Nc1cc(C(F)(F)F)cc(NC(=O)CNC(C)(C)CO)c1Cl	86	-30	0	43	·	89	·
CN(C)C=NC(=O)c1cn(-c2ccc(F)cc2)c(=O)c2ccccc12	·	-17	16*	-3	0.4	·	2
CCCc1[nH]n(-c2nc3ccccc3s2)c(=O)c1C=NCC(C)C	92	9	3	36	-1.3	100	·
CC(=O)Nc1cccc(-c2nc3ccc(NC(C)=O)cc3s2)c1	·	·	16*	2	-0.54	·	8
CCNC(=O)Oc1ccc[nH]c1=O	·	·	17*	·	-1.2	·	5
COc1ccc(/C(N)=C/C(=O)C(C)(C)C)cc1	104	·	34*	-5	-1	101	-2
SMILES	PTEN del growth	INS promoter inh	p97 inhibitor	Lmaj promast	ROMK mod	bCat KO growth	p97 inh conf
CCCOc1ccccc1/C=C(\C#N)C(=O)Nc1cccnc1	·	·	4	·	·	·	·
Cc1ccc(OCCn2nc3ccccc3n2)c(C)c1	91	48	-1	5	·	86	·
C=CCn1c(=NC(=O)CC)n(C)c2ccccc21	105	-67	-3	-7	0.26	93	·
CCOC(=O)c1[nH]c2ccc(Br)cc2c1NC(=O)CCN1CCC(C(=O)OCC)CC1	27	0	18*	5	-2.1	9	16*
Cc1cccc(C(=O)Nc2nnc(-c3ccncc3)o2)c1	·	-28	-1	-4	-0.35	·	·
CC(=O)Nc1cccc(-c2csc(Nc3cc(C)ccn3)n2)c1	35	·	1	27	-0.13	32	·
COc1ccc(N2CCN(C(=S)NC(C)c3ccccc3)CC2)cc1 (centres undefined)	·	-50	1	-3	0.55	·	·
Cn1nccc1NC(=O)COCC(=O)O	·	·	8	·	·	·	·
CCC(=O)NC1=C(Cl)C(=O)C(NC(=O)CC)=C(Cl)C1=O	·	·	19*	·	·	·	12
O=C(CN(C(=O)Cn1nnc(-c2cccs2)n1)c1ccc2c(c1)OCCO2)NC1CCCCC1	90	-14	15*	15	·	88	7
NS(=O)(=O)c1ccc(Nc2nc(-c3ccc(O)cc3O)cs2)cc1	94	-14	27*	63*	0.84	97	51*
Cc1cc(C(=O)NNc2ccc(C(C)C)cc2)n(C(C)(C)C)n1	·	·	2	·	-0.2	·	·
Cc1ccc(C)c(NC(=O)c2cnc3n(c2=O)CCS3)c1	·	-7	29*	1	-0.47	·	20*
O=C1c2ccccc2C(O)(Cc2ccccc2)N1c1ccc2c(c1)OCO2 (centres undefined)	59	·	5	-4	·	74	·
Cc1nn(C(=O)c2nn(C)cc2[N+](=O)[O-])c(C)c1Cl	·	·	-4	-7	-1.3	·	·
COC(=O)c1cc(=O)n(Cc2ccc(OC)cc2)c(=NCc2ccc(OC)cc2)s1	·	·	2	7	0.28	·	·
CCC(=Nc1ccc(N)cc1)C1=C(O)C(C(=O)OC)C(C)(C)CC1=O (centres undefined)	92	·	15*	-1	·	98	4
CC1=NN(c2ccccc2)C(=O)C1	106	0	20*	-7	·	103	6
O=C(N[C@@H](Cc1ccccc1)C(=O)OCc1ccccc1)c1nc[nH]c1C(=O)NCc1ccccc1	·	·	17*	7	·	·	20*
CC(C)(C)c1ccccc1NC(=O)NC1CCN(Cc2c(F)cccc2Cl)CC1	·	·	-5	·	·	·	·
O=C(Nc1ccc(F)cc1)C1C(c2ccccc2)C1(Cl)Cl (centres undefined)	66	13	41*	30	-0.65	70	47*
O=C(O)c1cc(-c2c[nH]c3ccccc23)nc2cc3ccccc3cc12	·	·	27*	·	-0.1	·	27*
Cc1nn(-c2ccc(Cl)cc2)c(N)c1C(O)(CSc1nccn1C)C(F)(F)F (centres undefined)	81	0	2	-5	1.1	82	·
CC1=NN(Cc2ccccc2)C(=O)C1	103	18	21*	-1	0.28	114	1
COc1ccc(Cl)cc1NC(=O)CC(C)=O	94	·	17*	-3	·	99	9
OC(CCCN1CCCCC1)(c1ccccc1)c1ccccc1	99	36	1	9	·	92	·
COc1ccc(-c2cn3c(C)c(C(=O)Nc4cccc(NC(C)=O)c4)sc3n2)cc1	66	24	-8	12	-0.0088	52	·
COC(=O)c1c(NC(=O)/C=C/C(=O)O)sc(Cc2ccccc2)c1C	84	8	15*	-4	-0.4	74	23*

Compound activity: PubChem BioAssay, several laboratories
